Laboratory results reported in PubChem BioAssay AID1845225 (National Center for Advancing Translational Sciences (NCATS), 2023).
Inconclusive results are not listed. Values without a mark were called inactive. Calls come from the whole dose curve; as a rule, active = well fitted curve in the direction sought with a large enough effect; inconclusive = small, poorly fitted or top-dose-only effect, or effect the other way, or another doubt; inactive = no such curve, though single readings can be large or run the other way.

Test: Confirmatory redox qHTS assay for identification of artifact compounds.
Details: Amplex Red/HRP redox cycling with DTT, fluorescence; series mostly up to 39 µM; redox activity vs DA3003: at the top concentration
Description: PI: Alexander Tropsha Ph.D. UNC Eshelman School of Pharmacy University of North Carolina, Chapel Hill, North Carolina Hits from high-throughput screening (HTS) of chemical libraries are often false positives due to their interference with the assay detection technology. In response to this problem, we generated the largest publicly available library of chemical liabilities and developed a free webtool to predict HTS artifacts, both of which are described herein. More specifically, we generated, curated, and integrated HTS datasets for thiol reactivity, redox activity, and luciferase (firefly and nano) activity. Using these curated datasets, we developed and validated several Quantitative Structure-Interference Relationship (QSIR) models to predict nuisance behavior. […] These models were employed for virtual profiling of the National Center for Advancing Translational Science's (NCATS) in-house library, and 256 compounds for each assay were selected for the experimental validation of nuisance behavior. The BA for these external predictions ranged from 58 to 78% for compounds within the applicability domains of the models. […] The models developed in this study, along with aggregation models previously developed by our group (SCAM Detective) were implemented in "Liability Predictor," an online tool which may be used as part of chemical library design or for triaging HTS hits. Both the models and the curated datasets are publicly available at https://liability.mml.unc.edu/.
PROTOCOL TABLE SEQUENCE No. (e.g., 1, 2, 3, etc.); […] (e.g., Cells, Incubation, Reagent, etc.); VALUE; DESCRIPTION. 1; Reagent; 3 uL; Amplex Red and HRP mixture. 2; Compounds and control; 16 nL; Kalypsis pin tool (Wako USA) equipped with a 1536-well pin head. 3; Incubation; 15 min. 4; Reagent; 1 uL; […]. 5; Incubation; 30 min. 6; Detection; Fluorescence, ViewLux microplate reader, 525 nm excitation, 598 nm emission. NOTES (numbers refer to Sequence numbers above) 1. 3 uL of a mixture containing Amplex Red (25 uM final concentration) and horseradish peroxidase (HRP; 250 mU/mL final concentration) in assay buffer (HBSS) was dispensed into all wells of a 1536-well assay plate (solid-bottom black plate; Greiner Bio One, Monroe, NC). 2. […] 3. 15 min. incubation at room temperature protected from light. 4. 1 uL of DTT (prepared fresh; final concentration 250 uM) was dispensed for a final assay volume of 4 uL. 5. Plates were centrifuged (121xg, 15 seconds) and incubated for 30 minutes at room temperature protected from light. 6. Samples were read for fluorescence (Ex/Em = 525(20)/598(25) nm) on a ViewLux CCD imager (PerkinElmer). Data were normalized to DMSO (0% activity) and DA3003 (10 uM final concentration; 100% activity) and the resulting percent inhibition data were fitted to a 4-parameter Hill equation using NCATS in-house software.

| Structure (SMILES) | redox activity vs DA3003 [%] |
| --- | --- |
| Cn1c(=O)n(C)c2cc(CNCCc3ccccc3)ccc21 | 0.209 |
| Cc1ccc(C(C)C)c(OCC(=O)N2CCN(CCc3ccncc3)CC2)c1 | 5.17 |
| CSc1nc(NC(C)C)nc(NC(C)C)n1 | -0.557 |
| Clc1ccc(C(Cl)(Cl)Cl)cc1Cl | -1.25 |
| CCCOC(=O)c1ccccc1C(=O)OCCC | -1.08 |
| CCOc1ccc(CCNC(=O)c2cc3ccccc3n2CCN2CCOCC2)cc1OCC | 18.3 |
| Oc1cccc[c]1[Hg][Cl] | -0.83 |
